Reference: the supplement of paper PMC11732987, “Enantioselective OTUD7B fragment discovery through chemoproteomics screening and high-throughput optimisation” (Communications Chemistry, 2025)

Key:
Assay in all cases: log2 ratio of Biotin-Ahx-Ub-VS probe labelling (fragment/DMSO); higher = less target engagement (more negative = stronger competition), active = hit call of the paper (q ≤ 0.05, log2 ratio ≤ -1)
Conditions in all cases: compound concentration: 200 uM; treatment time: 3 h
[1] = target: T1, USP42 (UniProt Q9H9J4)
T1 sequence (whole entry): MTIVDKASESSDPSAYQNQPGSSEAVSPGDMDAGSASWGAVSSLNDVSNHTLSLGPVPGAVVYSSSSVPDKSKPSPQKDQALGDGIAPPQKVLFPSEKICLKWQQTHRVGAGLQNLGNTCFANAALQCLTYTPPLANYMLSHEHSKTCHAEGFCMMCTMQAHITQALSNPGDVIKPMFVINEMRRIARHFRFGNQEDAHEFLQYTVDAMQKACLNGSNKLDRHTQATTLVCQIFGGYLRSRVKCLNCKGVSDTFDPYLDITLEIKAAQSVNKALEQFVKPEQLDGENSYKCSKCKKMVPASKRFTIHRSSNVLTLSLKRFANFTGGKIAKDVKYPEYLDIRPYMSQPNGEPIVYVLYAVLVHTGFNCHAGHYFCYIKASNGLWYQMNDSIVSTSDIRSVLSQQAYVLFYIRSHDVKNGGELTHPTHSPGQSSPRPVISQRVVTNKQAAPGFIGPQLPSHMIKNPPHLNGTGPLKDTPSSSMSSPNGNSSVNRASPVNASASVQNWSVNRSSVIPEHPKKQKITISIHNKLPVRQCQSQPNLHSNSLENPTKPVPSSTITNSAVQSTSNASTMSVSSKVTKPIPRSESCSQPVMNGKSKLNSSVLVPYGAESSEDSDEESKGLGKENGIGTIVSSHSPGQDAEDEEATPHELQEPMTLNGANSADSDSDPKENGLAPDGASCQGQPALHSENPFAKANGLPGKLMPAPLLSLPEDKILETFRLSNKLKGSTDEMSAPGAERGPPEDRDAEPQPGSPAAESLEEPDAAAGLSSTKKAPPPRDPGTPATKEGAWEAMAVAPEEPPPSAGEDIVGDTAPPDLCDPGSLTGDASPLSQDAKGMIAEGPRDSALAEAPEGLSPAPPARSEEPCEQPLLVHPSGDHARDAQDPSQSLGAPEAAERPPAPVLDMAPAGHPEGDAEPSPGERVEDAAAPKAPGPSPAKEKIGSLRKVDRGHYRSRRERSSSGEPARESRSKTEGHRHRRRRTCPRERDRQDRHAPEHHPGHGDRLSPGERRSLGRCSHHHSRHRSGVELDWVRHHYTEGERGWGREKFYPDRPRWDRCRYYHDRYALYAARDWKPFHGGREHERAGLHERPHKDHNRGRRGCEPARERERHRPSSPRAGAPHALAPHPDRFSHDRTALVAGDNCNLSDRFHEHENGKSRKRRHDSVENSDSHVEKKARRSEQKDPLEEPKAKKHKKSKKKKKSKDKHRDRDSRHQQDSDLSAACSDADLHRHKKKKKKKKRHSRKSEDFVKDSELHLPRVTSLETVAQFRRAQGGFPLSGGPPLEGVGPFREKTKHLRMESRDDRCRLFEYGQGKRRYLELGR
Summary of the method: (§1)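 Labelled DUBs were enriched with NeutrAvidin, digested with LysC and trypsin, and run by diaPASEF LC-MS/MS. The labelling used Biotin-Ahx-Ub-VS at 0.5 µM final for 1 h on HEK293T lysate (495 µg per sample) previously treated in triplicate with fragment at 200 µM or vehicle for 3 h. Values are average log2 fragment/vehicle ratios by unpaired t-test on global-median-normalised Spectronaut quantities of proteins with ≥2 unique peptides.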

[2] = target: USP46 (UniProt P62068)
Summary of the method: as §1

[3] = target: T2, USP47 (UniProt Q96K76)
T2 sequence (whole entry): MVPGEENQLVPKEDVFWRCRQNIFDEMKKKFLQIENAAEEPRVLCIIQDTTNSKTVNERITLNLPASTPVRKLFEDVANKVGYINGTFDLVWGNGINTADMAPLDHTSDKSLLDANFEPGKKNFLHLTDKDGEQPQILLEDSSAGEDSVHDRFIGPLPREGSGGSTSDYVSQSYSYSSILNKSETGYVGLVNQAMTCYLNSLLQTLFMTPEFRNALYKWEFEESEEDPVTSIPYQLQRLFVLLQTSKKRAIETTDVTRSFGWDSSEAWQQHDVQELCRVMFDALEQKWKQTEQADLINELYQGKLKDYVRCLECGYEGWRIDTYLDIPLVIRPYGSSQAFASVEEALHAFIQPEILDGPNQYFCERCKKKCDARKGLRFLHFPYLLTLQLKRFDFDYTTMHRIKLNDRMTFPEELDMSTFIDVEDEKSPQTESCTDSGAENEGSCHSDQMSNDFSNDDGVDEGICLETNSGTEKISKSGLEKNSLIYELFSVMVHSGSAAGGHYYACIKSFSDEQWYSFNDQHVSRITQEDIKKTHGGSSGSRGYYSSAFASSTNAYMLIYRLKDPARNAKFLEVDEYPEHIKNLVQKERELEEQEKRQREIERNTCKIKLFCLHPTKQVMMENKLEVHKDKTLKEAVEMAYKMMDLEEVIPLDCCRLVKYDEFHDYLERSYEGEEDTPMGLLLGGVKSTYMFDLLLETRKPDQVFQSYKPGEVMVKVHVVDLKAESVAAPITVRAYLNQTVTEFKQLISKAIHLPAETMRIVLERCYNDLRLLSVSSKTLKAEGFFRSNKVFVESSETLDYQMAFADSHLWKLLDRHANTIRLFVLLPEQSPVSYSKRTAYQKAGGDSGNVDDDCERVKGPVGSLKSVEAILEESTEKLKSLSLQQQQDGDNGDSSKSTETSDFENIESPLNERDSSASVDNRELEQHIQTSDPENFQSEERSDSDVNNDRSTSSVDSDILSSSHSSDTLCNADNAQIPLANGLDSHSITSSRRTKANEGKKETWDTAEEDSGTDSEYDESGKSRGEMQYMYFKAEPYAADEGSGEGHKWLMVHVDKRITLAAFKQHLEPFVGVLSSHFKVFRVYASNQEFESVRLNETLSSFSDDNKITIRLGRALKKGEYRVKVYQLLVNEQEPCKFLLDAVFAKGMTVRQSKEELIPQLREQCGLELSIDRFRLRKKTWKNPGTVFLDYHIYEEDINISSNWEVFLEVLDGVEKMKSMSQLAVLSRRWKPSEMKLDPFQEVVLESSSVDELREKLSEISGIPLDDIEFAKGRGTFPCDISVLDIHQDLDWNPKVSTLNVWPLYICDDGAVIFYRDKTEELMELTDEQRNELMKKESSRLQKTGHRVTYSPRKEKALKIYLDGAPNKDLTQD
Summary of the method: as §1

[4] = target: T3, USP48 (UniProt Q86UV5)
T3 sequence (whole entry): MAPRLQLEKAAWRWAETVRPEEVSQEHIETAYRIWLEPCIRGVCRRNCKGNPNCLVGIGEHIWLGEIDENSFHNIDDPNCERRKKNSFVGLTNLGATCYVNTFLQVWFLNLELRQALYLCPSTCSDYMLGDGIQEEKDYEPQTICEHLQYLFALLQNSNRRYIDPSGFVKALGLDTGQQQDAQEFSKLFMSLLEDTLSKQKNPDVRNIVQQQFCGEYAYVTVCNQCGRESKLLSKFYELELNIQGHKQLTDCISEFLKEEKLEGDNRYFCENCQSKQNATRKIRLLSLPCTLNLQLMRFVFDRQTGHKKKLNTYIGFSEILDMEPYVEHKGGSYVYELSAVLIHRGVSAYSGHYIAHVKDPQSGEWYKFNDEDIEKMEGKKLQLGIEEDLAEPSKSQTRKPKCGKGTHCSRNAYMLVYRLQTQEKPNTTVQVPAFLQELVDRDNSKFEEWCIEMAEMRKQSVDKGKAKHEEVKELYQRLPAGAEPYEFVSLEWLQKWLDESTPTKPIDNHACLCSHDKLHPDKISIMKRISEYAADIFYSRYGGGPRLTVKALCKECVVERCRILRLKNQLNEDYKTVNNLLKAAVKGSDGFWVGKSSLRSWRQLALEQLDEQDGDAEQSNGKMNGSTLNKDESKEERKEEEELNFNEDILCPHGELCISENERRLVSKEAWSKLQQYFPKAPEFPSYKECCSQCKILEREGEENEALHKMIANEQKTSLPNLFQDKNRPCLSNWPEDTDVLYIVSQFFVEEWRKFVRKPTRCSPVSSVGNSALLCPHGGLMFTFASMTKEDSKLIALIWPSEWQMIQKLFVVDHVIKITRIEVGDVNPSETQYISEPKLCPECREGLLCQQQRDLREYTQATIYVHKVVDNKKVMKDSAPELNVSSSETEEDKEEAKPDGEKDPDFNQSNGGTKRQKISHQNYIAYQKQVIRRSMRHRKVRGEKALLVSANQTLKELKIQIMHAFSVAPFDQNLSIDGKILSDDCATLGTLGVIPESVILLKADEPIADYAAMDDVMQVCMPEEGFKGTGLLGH
Summary of the method: as §1

[5] = target: T4, USP5 (UniProt P45974)
T4 sequence (whole entry): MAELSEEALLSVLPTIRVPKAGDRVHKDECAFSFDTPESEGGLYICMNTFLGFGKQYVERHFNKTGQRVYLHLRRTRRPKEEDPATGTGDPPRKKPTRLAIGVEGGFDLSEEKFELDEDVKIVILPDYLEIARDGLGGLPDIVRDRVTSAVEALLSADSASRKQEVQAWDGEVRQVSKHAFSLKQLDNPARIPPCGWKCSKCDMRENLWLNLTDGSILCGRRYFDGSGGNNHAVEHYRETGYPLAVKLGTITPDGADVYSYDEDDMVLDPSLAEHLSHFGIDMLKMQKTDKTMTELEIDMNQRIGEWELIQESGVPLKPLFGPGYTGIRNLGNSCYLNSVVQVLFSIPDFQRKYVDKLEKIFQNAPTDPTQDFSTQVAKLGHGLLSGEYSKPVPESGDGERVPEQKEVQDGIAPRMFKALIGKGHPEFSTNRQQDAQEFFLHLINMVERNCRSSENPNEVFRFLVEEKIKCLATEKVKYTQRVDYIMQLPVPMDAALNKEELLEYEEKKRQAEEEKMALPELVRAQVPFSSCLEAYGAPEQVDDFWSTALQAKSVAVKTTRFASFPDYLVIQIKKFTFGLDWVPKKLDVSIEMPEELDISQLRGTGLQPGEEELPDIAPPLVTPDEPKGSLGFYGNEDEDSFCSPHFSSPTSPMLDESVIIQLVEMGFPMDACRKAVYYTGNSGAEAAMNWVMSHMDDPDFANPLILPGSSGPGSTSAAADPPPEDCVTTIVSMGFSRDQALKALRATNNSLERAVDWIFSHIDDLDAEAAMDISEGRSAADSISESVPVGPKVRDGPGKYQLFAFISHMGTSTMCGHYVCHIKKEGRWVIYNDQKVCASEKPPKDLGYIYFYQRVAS
Summary of the method: as §1

[6] = target: USP54 (UniProt Q70EL1)
Summary of the method: as §1

[7] = target: USP7 (UniProt Q93009)
Summary of the method: as §1

[8] = target: T5, USP8 (UniProt P40818)
T5 sequence (whole entry): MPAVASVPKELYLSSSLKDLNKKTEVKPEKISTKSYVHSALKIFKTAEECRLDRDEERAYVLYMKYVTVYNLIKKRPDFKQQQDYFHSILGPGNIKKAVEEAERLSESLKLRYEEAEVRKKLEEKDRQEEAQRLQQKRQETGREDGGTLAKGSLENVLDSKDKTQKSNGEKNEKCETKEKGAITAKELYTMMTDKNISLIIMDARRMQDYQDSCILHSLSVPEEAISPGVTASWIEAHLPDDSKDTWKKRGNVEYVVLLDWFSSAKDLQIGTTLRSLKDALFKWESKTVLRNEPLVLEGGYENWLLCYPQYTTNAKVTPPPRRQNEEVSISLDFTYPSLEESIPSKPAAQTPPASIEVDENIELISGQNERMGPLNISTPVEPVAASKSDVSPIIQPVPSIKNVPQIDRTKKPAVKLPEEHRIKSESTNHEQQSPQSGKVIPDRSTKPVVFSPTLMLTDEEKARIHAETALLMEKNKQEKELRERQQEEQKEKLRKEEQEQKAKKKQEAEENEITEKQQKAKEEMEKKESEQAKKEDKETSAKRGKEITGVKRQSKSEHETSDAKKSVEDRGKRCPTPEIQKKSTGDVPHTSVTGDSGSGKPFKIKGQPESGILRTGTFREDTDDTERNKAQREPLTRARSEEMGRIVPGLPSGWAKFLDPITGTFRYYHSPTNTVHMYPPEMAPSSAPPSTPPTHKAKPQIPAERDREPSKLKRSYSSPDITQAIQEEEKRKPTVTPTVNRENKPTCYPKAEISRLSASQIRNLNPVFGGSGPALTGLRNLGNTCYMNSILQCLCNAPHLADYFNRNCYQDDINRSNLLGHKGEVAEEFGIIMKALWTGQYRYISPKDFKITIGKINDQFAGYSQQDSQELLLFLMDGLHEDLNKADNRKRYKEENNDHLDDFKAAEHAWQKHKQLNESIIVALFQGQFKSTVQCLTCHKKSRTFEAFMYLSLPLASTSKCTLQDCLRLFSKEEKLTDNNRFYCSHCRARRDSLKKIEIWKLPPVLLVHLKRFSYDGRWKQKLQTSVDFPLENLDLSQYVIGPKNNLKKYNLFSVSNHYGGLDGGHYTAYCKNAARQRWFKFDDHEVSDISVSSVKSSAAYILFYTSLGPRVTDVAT
Summary of the method: as §1

[9] = target: USP9X (UniProt Q93008)
Summary of the method: as §1

[10] = target: UniProt O00487
Summary of the method: as §1

Measured: log2 ratio of Biotin-Ahx-Ub-VS probe labelling

Sequence of USP9X (Q93008 whole entry): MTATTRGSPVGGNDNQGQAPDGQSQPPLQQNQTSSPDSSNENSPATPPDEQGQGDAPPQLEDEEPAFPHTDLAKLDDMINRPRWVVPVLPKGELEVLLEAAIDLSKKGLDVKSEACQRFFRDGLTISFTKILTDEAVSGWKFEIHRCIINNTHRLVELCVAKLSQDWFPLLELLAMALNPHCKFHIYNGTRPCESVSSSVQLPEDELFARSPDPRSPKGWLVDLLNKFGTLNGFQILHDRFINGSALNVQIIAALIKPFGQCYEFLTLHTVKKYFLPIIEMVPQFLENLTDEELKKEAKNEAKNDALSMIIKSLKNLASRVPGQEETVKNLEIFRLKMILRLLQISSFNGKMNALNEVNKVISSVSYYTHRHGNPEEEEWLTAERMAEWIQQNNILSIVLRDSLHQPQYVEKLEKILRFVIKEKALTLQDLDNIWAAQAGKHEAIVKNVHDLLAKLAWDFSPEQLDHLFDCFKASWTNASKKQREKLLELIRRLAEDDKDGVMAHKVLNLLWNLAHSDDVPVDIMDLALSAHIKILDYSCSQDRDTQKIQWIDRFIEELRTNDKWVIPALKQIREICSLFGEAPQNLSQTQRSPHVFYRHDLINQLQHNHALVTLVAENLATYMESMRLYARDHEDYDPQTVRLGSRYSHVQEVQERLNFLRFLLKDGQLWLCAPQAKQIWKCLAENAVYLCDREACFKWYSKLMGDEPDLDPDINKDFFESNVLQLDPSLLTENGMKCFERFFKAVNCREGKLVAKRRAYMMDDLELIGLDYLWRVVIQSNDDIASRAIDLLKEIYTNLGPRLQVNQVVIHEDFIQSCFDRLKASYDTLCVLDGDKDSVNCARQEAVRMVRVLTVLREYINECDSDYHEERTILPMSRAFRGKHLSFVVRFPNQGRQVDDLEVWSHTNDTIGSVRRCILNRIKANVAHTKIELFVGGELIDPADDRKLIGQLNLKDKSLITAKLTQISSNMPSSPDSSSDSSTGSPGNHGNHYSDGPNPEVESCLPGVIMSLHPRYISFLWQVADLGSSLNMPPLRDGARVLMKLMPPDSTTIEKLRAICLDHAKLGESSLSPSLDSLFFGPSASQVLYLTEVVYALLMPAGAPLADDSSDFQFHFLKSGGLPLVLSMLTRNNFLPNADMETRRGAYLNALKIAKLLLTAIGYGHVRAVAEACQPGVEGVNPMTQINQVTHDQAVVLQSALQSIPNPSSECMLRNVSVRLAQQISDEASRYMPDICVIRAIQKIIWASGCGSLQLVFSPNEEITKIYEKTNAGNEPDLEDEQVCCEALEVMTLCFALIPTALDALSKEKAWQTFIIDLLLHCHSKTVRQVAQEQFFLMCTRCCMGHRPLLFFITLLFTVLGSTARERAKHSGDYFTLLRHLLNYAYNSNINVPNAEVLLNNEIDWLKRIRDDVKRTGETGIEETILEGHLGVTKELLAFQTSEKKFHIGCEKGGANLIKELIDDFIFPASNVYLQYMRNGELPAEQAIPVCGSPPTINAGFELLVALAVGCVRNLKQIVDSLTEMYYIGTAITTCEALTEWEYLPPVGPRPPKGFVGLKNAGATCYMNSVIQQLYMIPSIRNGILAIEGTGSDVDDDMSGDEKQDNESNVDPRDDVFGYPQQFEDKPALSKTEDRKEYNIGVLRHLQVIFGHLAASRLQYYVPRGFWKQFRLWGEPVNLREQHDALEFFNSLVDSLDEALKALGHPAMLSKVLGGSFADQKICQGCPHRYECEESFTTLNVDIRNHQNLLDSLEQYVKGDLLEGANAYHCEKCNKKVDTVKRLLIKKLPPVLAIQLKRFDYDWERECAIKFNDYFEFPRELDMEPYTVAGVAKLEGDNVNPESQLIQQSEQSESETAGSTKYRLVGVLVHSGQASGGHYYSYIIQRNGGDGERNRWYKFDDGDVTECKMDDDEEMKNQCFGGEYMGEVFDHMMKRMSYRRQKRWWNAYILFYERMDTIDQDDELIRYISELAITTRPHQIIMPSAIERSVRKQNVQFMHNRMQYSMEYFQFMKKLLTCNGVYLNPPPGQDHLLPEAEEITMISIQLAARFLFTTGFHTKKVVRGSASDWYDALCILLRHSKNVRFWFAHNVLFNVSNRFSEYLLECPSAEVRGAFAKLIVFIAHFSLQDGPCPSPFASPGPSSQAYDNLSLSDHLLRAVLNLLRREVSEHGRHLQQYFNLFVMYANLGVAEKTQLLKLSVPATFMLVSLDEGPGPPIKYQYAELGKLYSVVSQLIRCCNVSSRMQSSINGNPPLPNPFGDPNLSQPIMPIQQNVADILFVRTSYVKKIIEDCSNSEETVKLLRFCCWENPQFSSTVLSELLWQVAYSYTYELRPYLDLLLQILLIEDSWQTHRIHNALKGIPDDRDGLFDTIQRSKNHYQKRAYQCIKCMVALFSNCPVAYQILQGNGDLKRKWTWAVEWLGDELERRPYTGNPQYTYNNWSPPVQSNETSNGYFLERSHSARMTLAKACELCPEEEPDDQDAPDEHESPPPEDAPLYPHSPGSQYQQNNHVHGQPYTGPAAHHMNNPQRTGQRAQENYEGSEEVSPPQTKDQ
Sequence of USP54 (Q70EL1 whole entry): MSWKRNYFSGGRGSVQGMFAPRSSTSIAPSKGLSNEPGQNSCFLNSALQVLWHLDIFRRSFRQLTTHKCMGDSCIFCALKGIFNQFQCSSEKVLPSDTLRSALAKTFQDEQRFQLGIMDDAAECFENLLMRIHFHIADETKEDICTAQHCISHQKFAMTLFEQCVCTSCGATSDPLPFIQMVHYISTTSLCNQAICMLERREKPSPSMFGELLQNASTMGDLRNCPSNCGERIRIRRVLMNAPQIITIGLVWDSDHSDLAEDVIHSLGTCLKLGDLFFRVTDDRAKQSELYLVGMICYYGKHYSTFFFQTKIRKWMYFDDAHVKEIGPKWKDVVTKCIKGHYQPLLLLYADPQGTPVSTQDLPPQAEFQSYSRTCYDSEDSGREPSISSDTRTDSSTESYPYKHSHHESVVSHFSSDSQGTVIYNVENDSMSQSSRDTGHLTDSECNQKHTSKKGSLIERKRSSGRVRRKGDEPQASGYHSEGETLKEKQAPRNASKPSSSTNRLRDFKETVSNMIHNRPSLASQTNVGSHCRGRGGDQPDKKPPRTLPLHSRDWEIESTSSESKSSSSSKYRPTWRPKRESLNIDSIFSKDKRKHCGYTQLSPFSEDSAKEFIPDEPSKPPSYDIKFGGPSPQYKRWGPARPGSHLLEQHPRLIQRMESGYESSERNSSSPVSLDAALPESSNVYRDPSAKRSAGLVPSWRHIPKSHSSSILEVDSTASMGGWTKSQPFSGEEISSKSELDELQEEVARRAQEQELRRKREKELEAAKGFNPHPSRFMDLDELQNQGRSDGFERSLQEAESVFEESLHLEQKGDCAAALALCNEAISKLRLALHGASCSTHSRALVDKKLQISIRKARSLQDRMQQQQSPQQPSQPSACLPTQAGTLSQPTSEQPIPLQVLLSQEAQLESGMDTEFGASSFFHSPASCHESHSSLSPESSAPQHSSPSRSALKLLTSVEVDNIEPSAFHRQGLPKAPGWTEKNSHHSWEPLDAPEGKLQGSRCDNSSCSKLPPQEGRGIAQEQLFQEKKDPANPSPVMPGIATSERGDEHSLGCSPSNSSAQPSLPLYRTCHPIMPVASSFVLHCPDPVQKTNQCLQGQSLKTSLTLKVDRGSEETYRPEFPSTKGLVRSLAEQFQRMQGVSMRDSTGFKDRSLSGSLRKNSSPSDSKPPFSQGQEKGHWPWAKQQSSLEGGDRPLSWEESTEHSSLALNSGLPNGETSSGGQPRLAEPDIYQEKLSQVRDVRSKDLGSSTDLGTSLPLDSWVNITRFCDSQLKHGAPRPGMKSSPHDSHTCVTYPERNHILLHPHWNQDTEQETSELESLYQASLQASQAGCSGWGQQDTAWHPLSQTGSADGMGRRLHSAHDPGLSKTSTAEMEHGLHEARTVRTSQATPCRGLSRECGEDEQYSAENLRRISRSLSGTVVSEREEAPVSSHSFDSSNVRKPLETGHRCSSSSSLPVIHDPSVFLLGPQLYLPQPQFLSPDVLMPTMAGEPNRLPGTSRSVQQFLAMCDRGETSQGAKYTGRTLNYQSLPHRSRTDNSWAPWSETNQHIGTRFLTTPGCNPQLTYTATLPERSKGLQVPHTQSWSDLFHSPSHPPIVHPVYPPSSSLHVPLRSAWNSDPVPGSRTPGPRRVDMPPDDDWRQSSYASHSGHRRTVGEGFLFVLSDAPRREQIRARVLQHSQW
Sequence of USP46 (P62068 whole entry): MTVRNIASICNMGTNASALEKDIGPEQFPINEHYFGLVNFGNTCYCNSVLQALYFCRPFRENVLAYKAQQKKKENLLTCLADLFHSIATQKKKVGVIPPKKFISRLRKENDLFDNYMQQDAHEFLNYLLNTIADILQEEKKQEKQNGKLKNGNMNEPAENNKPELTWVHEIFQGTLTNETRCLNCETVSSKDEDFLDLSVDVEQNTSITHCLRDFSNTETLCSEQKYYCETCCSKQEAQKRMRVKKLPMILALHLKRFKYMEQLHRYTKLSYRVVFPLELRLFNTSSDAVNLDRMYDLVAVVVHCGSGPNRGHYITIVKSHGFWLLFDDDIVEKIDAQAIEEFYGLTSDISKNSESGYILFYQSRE
Sequence of UniProt O00487 (O00487 whole entry): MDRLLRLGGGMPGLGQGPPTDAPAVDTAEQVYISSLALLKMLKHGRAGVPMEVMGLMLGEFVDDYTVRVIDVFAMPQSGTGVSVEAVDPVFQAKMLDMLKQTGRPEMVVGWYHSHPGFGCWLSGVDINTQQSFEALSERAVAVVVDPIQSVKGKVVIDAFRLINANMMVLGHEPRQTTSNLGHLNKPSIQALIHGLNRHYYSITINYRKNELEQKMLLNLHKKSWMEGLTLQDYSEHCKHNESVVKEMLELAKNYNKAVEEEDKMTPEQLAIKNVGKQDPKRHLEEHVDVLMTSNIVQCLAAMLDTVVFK

O=C(CCl)Nc1nnc(CC(F)(F)F)o1
inactive: [1] -0.117 | [2] 0.083 | [3] 0.172 | [4] -0.236 | [5] 0.0095 | [6] 0.782 | [7] -0.136 | [8] -0.263 | [9] -0.134 | [10] -0.296
